The values below come from the supplement of paper PMC12340641.

For the experiment, the system named is HEK293FT dCK*-IKZF1. Description: relative growth recovery (pomalidomide 10 uM = 100%, DMSO = 0%); higher = more growth rescue (IKZF1 fusion degradation). Conditions: compound concentration: 5 uM; AraC concentration: 0.3 uM; overnight pretreatment + 4 days AraC. An outline of the steps:
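HEK293FT cells stably expressing a dCK*-IKZF1 fusion (300/well, 384-well) received 5 μM compound 2 h after seeding. After overnight at 37 °C they received a nucleoside suicide substrate at 0.3 μM plus medium for 4 days. On day 5, Hoechst 33342-stained nuclei were counted by whole-well imaging. Growth recovery was normalised per plate to a reference degrader (100%) and vehicle (0%); values are means of duplicates run on different days.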
For the compound `NS(=O)(=O)Cc1noc2ccccc12` [zonisamide], the relative growth recovery is -2.26%. To `O=C(Nc1cccc(C(F)(F)F)c1)Nc1ccc(Br)cc1-c1nnn[nH]1` belongs -2.33%. To `Oc1c(Cl)cc(Cl)c(Cl)c1Cc1c(O)c(Cl)cc(Cl)c1Cl` [Hexachlorophene] belongs -1.27%. The result for `CCCCOC(=O)c1ccc(N)cc1` reads -0.295%; that for `CCN(CC)CCOc1ccc2c(c1)C(=O)c1cc(OCCN(CC)CC)ccc1-2`, -8.99%.
